# Screening results as filed in PubChem BioAssay.
# NS1 function inh: blocks influenza NS1 protein function. Potency, µM (series often up to 46.1 µM), without a hit: at the top dose activity, positive = more growth. AID 2326. 0.4% of 270,000 active; note: potency is the fitted concentration of half-maximal effect; actives are rising curves; nearly all actives have a fitted effect of over 50% in size
#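 S. cerevisiae expressing influenza A NS1, grown in glucose, washed, then diluted 1:100 into pH 6.0 -URA galactose medium with 23 nl compound. Growth recovery read as OD600; NS1-free strain serves as control.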
# Shiga toxin inh: blocks Shiga toxin action in Vero cells; inhibition, % at 38.7 µM; Vero cells, Shiga toxin protein synthesis inhibition reporter; AID 2315; 9.2% of 290,000 active; in the data active = inhibition mostly above about 28%, no sharp cut-off; inactive = mostly below about 43%; note: 0% is about no effect
# Pf growth 48h: inhibits P. falciparum growth in the first generation, 48 h | P. falciparum luciferase growth in erythrocytes, 48 h | Potency, µM (titrated, usually from 28.7 µM), without a hit: at the highest dose activity change, negative = inhibition, actives largely listed as inhibitors | 5.9% of 310,000 active | AID 504832; active = well fitted inhibition curve with a large enough effect; inconclusive = small, poorly fitted or top-dose-only effect, or another doubt; inactive = no such curve, though single readings can be large or run the other way; note: potency is the fitted concentration of half-maximal effect; % is set by controls: 0 for no effect and ±100 for the full control effect
#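 Read-out is firefly luciferase luminescence from an integrated reporter in P. falciparum, so falling signal marks reduced parasite growth. Infected erythrocytes were at 2% hematocrit and 0.1% parasitemia (final) in Albumax-supplemented RPMI 1640.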
# SARS PLpro yeast: SARS-CoV PLP inhibition in yeast. S. cerevisiae expressing SARS-CoV PLpro, growth rescue. Potency, µM (top dose mostly 32.9 µM), for inactives: top-dose activity, positive = growth rescue, hits mostly activators. 0.19% of 330,000 active; note: potency is the fitted concentration of half-maximal effect; 0% is about no effect; nearly all actives have a fitted effect of over 55% in size
# Pf growth 96h: P. falciparum growth inhibition at 96 hour, primary screen for plastid delayed-death inhibitors; 6.9% of 320,000 active; P. falciparum luciferase reporter growth, 96 h; Potency, µM (highest dose often 28.7 µM), for the others: at the top dose activity change, negative = inhibition, usual class: inhibitors; active = well fitted inhibition curve with a large enough effect; inconclusive = small, poorly fitted or top-dose-only effect, or another doubt; inactive = no such curve, though single readings can be large or run the other way; note: potency is the fitted concentration of half-maximal effect; % is set by controls: 0 for no effect and ±100 for the full control effect
#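 Parasite growth measured via integrated firefly luciferase reporter in P. falciparum. Infected erythrocytes at 2% hematocrit, 0.05% parasitemia final were treated 96 hours at 37 C under 5% CO2, and luminescence was read.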
# CHX counter: counter-screen hit for Shiga toxin inhibitors, cycloheximide. 12% of 300,000 active. max response, %. cell reporter, cycloheximide protein synthesis inhibition counterscreen; in the data active = max response mostly above about 13%, no sharp cut-off; inactive = mostly below about 14%; note: read at 38.3 µM for the half of the compounds with a filed dose; 0% is about no effect
# * hit, by the source's call; ? = inconclusive; . = no result given; [ ] = another dose, or the depositor's remark. Only some compounds are listed: those with a hit (about 21% of all), similar ones and a draw of the others. Unless noted, calls come from the whole dose curve.
SMILES,NS1 function inh,Shiga toxin inh,Pf growth 48h,SARS PLpro yeast,Pf growth 96h,CHX counter
COc1cccc(CNC23CC4CC(CC(C4)C2)C3)c1OCc1ccccc1,-9%,-4,10µM*,-1%,-15%,-4
CCOC(=O)C1=C(COC(=O)COc2ccc(C#N)cc2)NC(=O)NC1C (stereo unspecified),-2%,7,11%,5%,0%,-1
COc1ccc(Cl)cc1NC(=O)C/C(C)=N/NC(=O)Cc1ccccc1,1%,44*,27%,-2%,86%,15
COc1ccc(/C=C2\SC(=S)N(CCC(=O)NCCCN3CCOCC3)C2=O)cc1,-6%,28,?,-1%,31%,13*
COC(=O)/C=C/C(=O)Nc1cccc(C(F)(F)F)c1,-29%,18,?,-27%,?,-2
O=C1NC(=S)N(C(=O)c2ccc(F)cc2)/C1=C/c1cccnc1,-4%,8,?,0%,?,9
CC(C)NC(=O)COC(=O)c1ccc(Oc2ccccc2)cc1,-104%,-6,.,11%,-5%,3
COc1ccc(OC)c(S(=O)(=O)N2CCCC2C(=O)NC(C)c2ccccc2)c1 (stereo unspecified),5%,-8,-17%,-3%,-10%,-2
O=S(=O)(CCc1nc2ccccc2[nH]1)c1ccc(Br)cc1,6%,-2,?,-7%,10µM*,-2
CCN(CC)c1ccc(/C=N/NC(=O)C2CC2)cc1,-24%,80*,?,-2%,1%,48*
CC(=O)N1CCN(Cc2nc3scc(-c4ccccc4)c3c(=O)[nH]2)CC1,.,11,?,1%,13µM*,-3
CCCC[C@@H]1CCCO[C@@](C(=O)NCCOC)(C(F)(F)F)C1,.,-11,.,.,.,-6
C/C(=N\NC(N)=S)C12CC3CC(CC(C3)C1)C2,-6%,-7,.,7%,5.2µM*,-3
COc1ccc(NC(=O)Cn2c(CCC(=O)O)ccc2-c2ccc(C)cc2)cc1,.,10,12%,25%,?,1
COc1ccc(CNC(=O)CN(Cc2ccccc2)C(=O)CCC(=O)Nc2ccccn2)cc1,3%,-4,5%,0%,22%,-7
Cc1ccc(SCc2cn3ccccc3n2)cc1,-1%,66*,139%,3%,103%,32*
O=C(CSc1ccc2nnc(-c3ccc(Cl)cc3)n2n1)N1CCCc2ccccc21,6%,24,0%,-12%,?,17*
COc1ccc(CN2C(=O)NC(=O)/C(=C/c3cc(OC)c(OC)c(OC)c3)C2=O)cc1,9%,-17,11%,-1%,1%,-1
CCOC(=O)N1CCN(CCc2ccccc2)CC1,17%,-10,26%,1%,10µM*,-3
COc1cc2c3nnc(-c4ccc(F)cc4)c-3cn(Cc3ccc(C)cc3)c2cc1OC,22%,3,0.33µM*,-9%,0.37µM*,-1
CCCn1c2c(c(O)c(C(=O)Nc3nc4ccccc4s3)c1=O)CCCC2,1%,-18,18%,0%,-6%,-2
COc1ccc(CNC(=O)N2CCN(c3ccccc3)CC2)cc1,8%,-4,28%,-5%,20%,1
CCOC(=O)N1CCN(C(=O)c2ccc(CS(=O)(=O)c3ccccc3OC)o2)CC1,18%,26,1%,1%,?,18
COc1ccc(-c2nn(-c3ccccc3)cc2/C=N/NC(N)=S)cc1OC,?,17,12µM*,25%,15µM*,-2
C=CCn1c(O)c(N=NC(=O)OCC)c2ccccc21,-9%,-5,22%,-6%,30%,2
SMILES,NS1 function inh,Shiga toxin inh,Pf growth 48h,SARS PLpro yeast,Pf growth 96h,CHX counter
CCOc1ccc(-c2ccc(SCc3ccccn3)nn2)cc1,.,59*,34%,-3%,-31%,40*
CC1CCN(CCOCCSc2ccc(Cl)cc2)CC1,-6%,-8,?,1%,36%[5.75 µM],-1
CC1C/C(=N\NC(=O)c2cccnc2)CC(C)(C)C1 (stereo unspecified),.,65,13%,0%,5%,18*
Cc1ccccc1N=C(NOCc1ccc(Cl)cc1Cl)c1nonc1N,2%,-6,.,-21%,12µM*,6
Cc1onc(-c2ccccc2Cl)c1C(=O)OCC(=O)c1ccc2c(c1)OCCO2,?,121*,-17%,2%,?,59*
COC(=O)/C(=C/c1cccc([N+](=O)[O-])c1)NC(=O)c1ccc(OC)cc1,?,76*,8%,22%,21%,53*
Cc1ccccc1NC(=O)Cc1nc(COC(=O)CNS(=O)(=O)c2cccc(Br)c2)cs1,3%,-9,4%,?,1%,-6
COc1ccc(/C=C/C(=O)O)cc1,.,21,2%,9%,6%,5
Cn1c(C(=O)O)c(CC(=O)NCc2cccnc2)c2ccccc21,-22%,-6,-20%,6%,0%,-5
Cc1cccn2c(=O)c(/C=C3\SC(=S)NC3=O)c(NCCCN3CCOCC3)nc12,7%,-3,13µM*,-2%,?,0
CC(C)C(=O)Nc1cccc(NC(=O)c2cc3ccccc3o2)c1,-35%,42*,69%,-4%,.,54*
Cc1ccnc(NS(=O)(=O)c2ccc(NC(=O)c3ccc(S(=O)(=O)N4CC(C)OC(C)C4)cc3)cc2)n1 (stereo unspecified),-13%,13,?,12%,-44%,-3
CCOC(=O)c1sc2nc(N3CCOCC3)c3c(c2c1N)CCN(Cc1ccccc1)C3,20%,-10,?,1%,9.3µM*,-4
C/C(N)=C(/C#N)C(=O)COC(=O)CNC(=O)c1ccc(Cl)cc1Cl,.,68*,13%,-7%,9%,13*
CCn1cc(C(=O)O)c(=O)c2cnc(N3CCN(C(=O)Nc4ccccc4)CC3)nc21,0%,.,.,.,.,.
CN(CC(=O)NCc1ccccn1)S(=O)(=O)c1ccc(F)cc1,-3%,12,17%,-1%,15µM*,0
CN(CC(=O)N1CCN(c2ccccn2)CC1)S(=O)(=O)c1cccc2nsnc12,-9%,-12,-29%,23%,9.3µM*,-6
CC1=Nc2cc(C(=O)NCc3ccco3)ccc2Sc2ccc(C)cc21,18%,-12,4.1µM*,-23%,1.9µM*,-1
CN(C)c1ccccc1C(=O)N1CCCC(C(=O)c2ccc3ccccc3c2)C1 (stereo unspecified),-31%,32,-15%,-1%,?,1
Cc1ccc(N=C(NO)c2nonc2N)c(C)c1,-21%,11,11%,-6%,34%,8
